Source: PMC7862700, “An all-to-all approach to the identification of sequence-specific readers for epigenetic DNA modifications on cytosine”

How the values were obtained:
Experiment in all cases: DAPPL (digital affinity profiling via proximity ligation, sequencing); 10 mM Tris-HCl pH 7.5, 50 mM NaCl, 1 mM DTT, 4% glycerol, room temperature, 30 min; GST-TFs on glutathione beads, 16-mer random dsDNA library, 0.1% formaldehyde crosslink after washing; high values mean tight binding
Conditions in all cases: protein: recombinant; tags: N-terminal GST; dsDNA, one strand shown
[1] = biological target: T1, ERF (Homo sapiens, UniProt P50548 1-548)
T1 sequence: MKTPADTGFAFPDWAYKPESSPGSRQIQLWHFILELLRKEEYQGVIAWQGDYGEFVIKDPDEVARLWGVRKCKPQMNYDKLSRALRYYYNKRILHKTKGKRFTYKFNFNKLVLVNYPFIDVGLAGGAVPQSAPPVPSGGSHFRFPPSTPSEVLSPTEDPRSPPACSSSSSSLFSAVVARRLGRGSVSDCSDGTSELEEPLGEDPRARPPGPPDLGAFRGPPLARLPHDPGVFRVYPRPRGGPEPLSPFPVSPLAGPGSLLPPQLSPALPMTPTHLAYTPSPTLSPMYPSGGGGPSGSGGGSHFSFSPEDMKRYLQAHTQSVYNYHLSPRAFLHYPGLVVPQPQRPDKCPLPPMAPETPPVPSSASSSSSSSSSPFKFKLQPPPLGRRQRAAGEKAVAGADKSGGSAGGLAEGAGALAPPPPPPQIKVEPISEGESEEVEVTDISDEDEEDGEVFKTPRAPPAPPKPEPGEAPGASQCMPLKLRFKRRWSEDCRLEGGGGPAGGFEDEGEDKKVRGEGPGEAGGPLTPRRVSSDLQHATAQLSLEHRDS
Summary of the method: (§1)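 Binding signal is each hexamer's read frequency for a factor divided by its frequency in the tag-only sample. The factors were GST-fused human transcription factors from yeast, captured on glutathione beads, DNA-barcoded and pooled with that sample. Pools were incubated with 200 nmole of a random double-stranded 16-mer DNA library in Tris/NaCl/DTT/glycerol buffer at room temperature for 30 min, then washed, crosslinked with 0.1% formaldehyde, proximity-ligated with BsaI/T4 ligase (1 h, 37 °C), PCR-amplified and sequenced on an Illumina NextSeq500.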

[2] = biological target: T2, ETV3L (Homo sapiens, UniProt Q6ZN32 1-361)
T2 sequence: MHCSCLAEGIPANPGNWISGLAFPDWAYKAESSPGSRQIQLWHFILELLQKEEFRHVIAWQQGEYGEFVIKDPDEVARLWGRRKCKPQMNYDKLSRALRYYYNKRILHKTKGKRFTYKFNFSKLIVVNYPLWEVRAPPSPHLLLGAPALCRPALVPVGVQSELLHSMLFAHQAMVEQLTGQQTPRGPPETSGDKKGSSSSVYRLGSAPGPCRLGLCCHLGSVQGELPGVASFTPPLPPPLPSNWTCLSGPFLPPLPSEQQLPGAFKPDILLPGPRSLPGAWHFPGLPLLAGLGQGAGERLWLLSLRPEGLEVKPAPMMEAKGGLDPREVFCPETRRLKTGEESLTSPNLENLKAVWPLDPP
Summary of the method: as §1

[3] = biological target: T3, ETS2 (Homo sapiens, UniProt P15036 1-469)
T3 sequence: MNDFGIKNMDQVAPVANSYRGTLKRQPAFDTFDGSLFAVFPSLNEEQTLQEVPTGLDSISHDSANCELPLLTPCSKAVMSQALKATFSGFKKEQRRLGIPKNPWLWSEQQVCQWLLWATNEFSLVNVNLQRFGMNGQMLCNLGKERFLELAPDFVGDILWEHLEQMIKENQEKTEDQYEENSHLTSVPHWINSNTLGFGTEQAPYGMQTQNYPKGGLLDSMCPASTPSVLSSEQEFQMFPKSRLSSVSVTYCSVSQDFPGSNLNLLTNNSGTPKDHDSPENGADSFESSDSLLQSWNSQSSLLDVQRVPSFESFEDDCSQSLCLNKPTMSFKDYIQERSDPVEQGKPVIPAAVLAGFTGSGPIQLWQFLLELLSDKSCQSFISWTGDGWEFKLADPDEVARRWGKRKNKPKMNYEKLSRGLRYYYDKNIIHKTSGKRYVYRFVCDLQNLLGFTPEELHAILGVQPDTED
Summary of the method: as §1

[4] = biological target: T4, SPDEF (Homo sapiens, UniProt O95238 1-335)
T4 sequence: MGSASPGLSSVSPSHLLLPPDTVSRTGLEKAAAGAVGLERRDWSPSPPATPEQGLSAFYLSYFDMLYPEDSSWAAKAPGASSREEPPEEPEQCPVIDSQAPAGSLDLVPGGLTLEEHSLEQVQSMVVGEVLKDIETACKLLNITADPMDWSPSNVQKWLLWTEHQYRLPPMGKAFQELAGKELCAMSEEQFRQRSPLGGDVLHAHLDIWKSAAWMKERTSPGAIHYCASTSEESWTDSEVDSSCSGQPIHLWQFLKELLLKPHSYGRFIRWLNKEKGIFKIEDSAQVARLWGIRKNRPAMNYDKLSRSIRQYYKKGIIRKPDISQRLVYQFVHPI
Summary of the method: as §1

[5] = biological target: T5, ETV7 (Homo sapiens, UniProt Q9Y603 1-341)
T5 sequence: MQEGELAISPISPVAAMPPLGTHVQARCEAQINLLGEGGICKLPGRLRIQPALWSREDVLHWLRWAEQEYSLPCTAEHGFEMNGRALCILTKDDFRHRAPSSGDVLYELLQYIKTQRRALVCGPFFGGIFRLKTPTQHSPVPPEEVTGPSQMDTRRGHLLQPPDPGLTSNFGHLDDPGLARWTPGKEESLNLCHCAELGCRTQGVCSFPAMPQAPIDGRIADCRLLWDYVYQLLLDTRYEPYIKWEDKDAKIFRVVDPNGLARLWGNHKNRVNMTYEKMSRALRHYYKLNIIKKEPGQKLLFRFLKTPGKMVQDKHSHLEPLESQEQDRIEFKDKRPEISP
Summary of the method: as §1

[6] = biological target: T6, ELF5 (Homo sapiens, UniProt Q9UKW6-2 1-255)
T6 sequence: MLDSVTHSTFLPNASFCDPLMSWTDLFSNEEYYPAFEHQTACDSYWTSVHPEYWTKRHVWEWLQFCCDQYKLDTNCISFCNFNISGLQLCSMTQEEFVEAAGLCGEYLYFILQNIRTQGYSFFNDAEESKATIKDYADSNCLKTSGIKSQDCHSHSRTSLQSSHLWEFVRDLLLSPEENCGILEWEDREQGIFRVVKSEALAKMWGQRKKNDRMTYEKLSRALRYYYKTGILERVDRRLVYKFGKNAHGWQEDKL
Summary of the method: as §1

[7] = biological target: T7, ETV3 (Homo sapiens, UniProt P41162-2 1-143)
T7 sequence: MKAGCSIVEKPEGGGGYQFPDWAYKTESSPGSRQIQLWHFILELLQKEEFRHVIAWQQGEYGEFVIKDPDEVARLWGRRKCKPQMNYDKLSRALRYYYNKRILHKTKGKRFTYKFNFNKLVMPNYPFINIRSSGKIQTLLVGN
Summary of the method: as §1

[8] = biological target: ETV6 (Homo sapiens, UniProt P41212 1-452)
Summary of the method: as §1

ETV6, sequence (P41212 whole entry): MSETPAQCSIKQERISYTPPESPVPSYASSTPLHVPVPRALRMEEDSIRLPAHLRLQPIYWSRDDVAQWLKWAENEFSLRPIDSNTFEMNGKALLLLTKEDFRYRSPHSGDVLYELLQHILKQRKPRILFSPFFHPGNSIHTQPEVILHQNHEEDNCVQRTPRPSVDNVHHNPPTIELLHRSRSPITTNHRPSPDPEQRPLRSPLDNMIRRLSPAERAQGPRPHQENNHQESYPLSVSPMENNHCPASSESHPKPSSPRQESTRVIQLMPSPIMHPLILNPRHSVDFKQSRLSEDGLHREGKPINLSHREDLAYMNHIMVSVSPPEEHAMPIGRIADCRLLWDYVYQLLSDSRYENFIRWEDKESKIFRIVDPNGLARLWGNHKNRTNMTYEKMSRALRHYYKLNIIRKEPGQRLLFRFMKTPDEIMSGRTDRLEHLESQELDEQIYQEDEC

Sequence | binding signal [1] | binding signal [2] | binding signal [3] | binding signal [4] | binding signal [5] | binding signal [6] | binding signal [7] | binding signal [8]
CCTTAT | 1.41 fold enrichment (6-mer frequency, TF over GST control) | 1.46 fold enrichment (6-mer frequency, TF over GST control) | 1.41 fold enrichment (6-mer frequency, TF over GST control) | 1.71 fold enrichment (6-mer frequency, TF over GST control) | 1.49 fold enrichment (6-mer frequency, TF over GST control) | 1.73 fold enrichment (6-mer frequency, TF over GST control) | 1.39 fold enrichment (6-mer frequency, TF over GST control) | 1.42 fold enrichment (6-mer frequency, TF over GST control)
TAACCA | 1.1 fold enrichment (6-mer frequency, TF over GST control) | 1.13 fold enrichment (6-mer frequency, TF over GST control) | 1.12 fold enrichment (6-mer frequency, TF over GST control) | 1.05 fold enrichment (6-mer frequency, TF over GST control) | 1.09 fold enrichment (6-mer frequency, TF over GST control) | 1.09 fold enrichment (6-mer frequency, TF over GST control) | 1.13 fold enrichment (6-mer frequency, TF over GST control) | 1.04 fold enrichment (6-mer frequency, TF over GST control)
GCTGCT | 1.11 fold enrichment (6-mer frequency, TF over GST control) | 1.43 fold enrichment (6-mer frequency, TF over GST control) | 1.43 fold enrichment (6-mer frequency, TF over GST control) | 1.21 fold enrichment (6-mer frequency, TF over GST control) | 1.21 fold enrichment (6-mer frequency, TF over GST control) | 1.23 fold enrichment (6-mer frequency, TF over GST control) | 1.2 fold enrichment (6-mer frequency, TF over GST control) | 1.27 fold enrichment (6-mer frequency, TF over GST control)
TGTATA | 1.24 fold enrichment (6-mer frequency, TF over GST control) | 1.11 fold enrichment (6-mer frequency, TF over GST control) | 1.1 fold enrichment (6-mer frequency, TF over GST control) | 1.24 fold enrichment (6-mer frequency, TF over GST control) | 1.09 fold enrichment (6-mer frequency, TF over GST control) | 1.11 fold enrichment (6-mer frequency, TF over GST control) | 1.04 fold enrichment (6-mer frequency, TF over GST control) | 1.04 fold enrichment (6-mer frequency, TF over GST control)
CCCCCG | 1.17 fold enrichment (6-mer frequency, TF over GST control) | 1.13 fold enrichment (6-mer frequency, TF over GST control) | 1.06 fold enrichment (6-mer frequency, TF over GST control) | 1.13 fold enrichment (6-mer frequency, TF over GST control) | 1.05 fold enrichment (6-mer frequency, TF over GST control) | 1.07 fold enrichment (6-mer frequency, TF over GST control) | 1.22 fold enrichment (6-mer frequency, TF over GST control) | 1.12 fold enrichment (6-mer frequency, TF over GST control)
CCCCTT | 1.53 fold enrichment (6-mer frequency, TF over GST control) | 1.47 fold enrichment (6-mer frequency, TF over GST control) | 1.51 fold enrichment (6-mer frequency, TF over GST control) | 1.5 fold enrichment (6-mer frequency, TF over GST control) | 1.56 fold enrichment (6-mer frequency, TF over GST control) | 1.64 fold enrichment (6-mer frequency, TF over GST control) | 1.51 fold enrichment (6-mer frequency, TF over GST control) | 1.51 fold enrichment (6-mer frequency, TF over GST control)
TTTTTA | 1.26 fold enrichment (6-mer frequency, TF over GST control) | 1.29 fold enrichment (6-mer frequency, TF over GST control) | 1.34 fold enrichment (6-mer frequency, TF over GST control) | 1.29 fold enrichment (6-mer frequency, TF over GST control) | 1.35 fold enrichment (6-mer frequency, TF over GST control) | 1.27 fold enrichment (6-mer frequency, TF over GST control) | 1.4 fold enrichment (6-mer frequency, TF over GST control) | 1.33 fold enrichment (6-mer frequency, TF over GST control)
TCCTGG | 1.43 fold enrichment (6-mer frequency, TF over GST control) | 1.83 fold enrichment (6-mer frequency, TF over GST control) | 1.82 fold enrichment (6-mer frequency, TF over GST control) | 2.13 fold enrichment (6-mer frequency, TF over GST control) | 1.56 fold enrichment (6-mer frequency, TF over GST control) | 2.35 fold enrichment (6-mer frequency, TF over GST control) | 1.74 fold enrichment (6-mer frequency, TF over GST control) | 1.77 fold enrichment (6-mer frequency, TF over GST control)
TTGCTG | 1.28 fold enrichment (6-mer frequency, TF over GST control) | 1.26 fold enrichment (6-mer frequency, TF over GST control) | 1.21 fold enrichment (6-mer frequency, TF over GST control) | 1.18 fold enrichment (6-mer frequency, TF over GST control) | 1.37 fold enrichment (6-mer frequency, TF over GST control) | 1.14 fold enrichment (6-mer frequency, TF over GST control) | 1.23 fold enrichment (6-mer frequency, TF over GST control) | 1.13 fold enrichment (6-mer frequency, TF over GST control)
AATATT | 1.22 fold enrichment (6-mer frequency, TF over GST control) | 1.36 fold enrichment (6-mer frequency, TF over GST control) | 1.34 fold enrichment (6-mer frequency, TF over GST control) | 1.25 fold enrichment (6-mer frequency, TF over GST control) | 1.43 fold enrichment (6-mer frequency, TF over GST control) | 1.38 fold enrichment (6-mer frequency, TF over GST control) | 1.37 fold enrichment (6-mer frequency, TF over GST control) | 1.46 fold enrichment (6-mer frequency, TF over GST control)
ATCCCG | 1.4 fold enrichment (6-mer frequency, TF over GST control) | 1.33 fold enrichment (6-mer frequency, TF over GST control) | 1.44 fold enrichment (6-mer frequency, TF over GST control) | 1.71 fold enrichment (6-mer frequency, TF over GST control) | 1.27 fold enrichment (6-mer frequency, TF over GST control) | 1.7 fold enrichment (6-mer frequency, TF over GST control) | 1.41 fold enrichment (6-mer frequency, TF over GST control) | 1.52 fold enrichment (6-mer frequency, TF over GST control)
GCTGTT | 1.08 fold enrichment (6-mer frequency, TF over GST control) | 1.1 fold enrichment (6-mer frequency, TF over GST control) | 1.09 fold enrichment (6-mer frequency, TF over GST control) | 1.08 fold enrichment (6-mer frequency, TF over GST control) | 1.21 fold enrichment (6-mer frequency, TF over GST control) | 1.04 fold enrichment (6-mer frequency, TF over GST control) | 1.15 fold enrichment (6-mer frequency, TF over GST control) | 1.03 fold enrichment (6-mer frequency, TF over GST control)
TTACGT | 1.11 fold enrichment (6-mer frequency, TF over GST control) | 1.18 fold enrichment (6-mer frequency, TF over GST control) | 1.21 fold enrichment (6-mer frequency, TF over GST control) | 1.13 fold enrichment (6-mer frequency, TF over GST control) | 1.14 fold enrichment (6-mer frequency, TF over GST control) | 1.12 fold enrichment (6-mer frequency, TF over GST control) | 1.15 fold enrichment (6-mer frequency, TF over GST control) | 1.09 fold enrichment (6-mer frequency, TF over GST control)
TCCCGA | 1.34 fold enrichment (6-mer frequency, TF over GST control) | 1.21 fold enrichment (6-mer frequency, TF over GST control) | 1.29 fold enrichment (6-mer frequency, TF over GST control) | 1.37 fold enrichment (6-mer frequency, TF over GST control) | 1.35 fold enrichment (6-mer frequency, TF over GST control) | 1.52 fold enrichment (6-mer frequency, TF over GST control) | 1.26 fold enrichment (6-mer frequency, TF over GST control) | 1.22 fold enrichment (6-mer frequency, TF over GST control)
TAGCAT | 1.09 fold enrichment (6-mer frequency, TF over GST control) | 1.14 fold enrichment (6-mer frequency, TF over GST control) | 1.11 fold enrichment (6-mer frequency, TF over GST control) | 1.21 fold enrichment (6-mer frequency, TF over GST control) | 1.11 fold enrichment (6-mer frequency, TF over GST control) | 1.01 fold enrichment (6-mer frequency, TF over GST control) | 1.16 fold enrichment (6-mer frequency, TF over GST control) | 1.15 fold enrichment (6-mer frequency, TF over GST control)
